Experimental findings from PubChem BioAssay (EPA / NIEHS) are described below.

Common to all, as to conditions: mRNA level, 48 h; actives raise or lower the signal
Read-out in assay [1]: Glutathione S-Transferase (GSTA2), GSTA2 (gene 2939)
The experiment in a line: LTEA_HepaRG_GSTA2: Life Technologies and Expression Analysis (LTEA) Assay for Glutathione S-Transferase (GSTA2) using HepaRG (AID 2283497). The gist of the method:
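Differentiated human HepaRG cells were exposed in duplicate for 48 h in serum-free induction medium, 8 points from 100 uM top in half-log steps, 0.5% DMSO. GSTA2 mRNA was measured by TaqMan qRT-PCR, normalized to ACTB, GAPDH and POLR2A; bidirectional fit versus DMSO.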

Read-out in assay [2]: Glutamate-cysteine ligase catalytic (GCLC), GCLC (gene 2729)
In words: LTEA_HepaRG_GCLC: Life Technologies and Expression Analysis (LTEA) Assay for Glutamate-cysteine ligase catalytic (GCLC) using HepaRG (AID 2283498). The gist of the method:
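Differentiated HepaRG cells exposed 48 h in serum-free induction medium, eight-point half-log series topping at 100 uM in 0.5% DMSO, duplicates. GCLC mRNA by qRT-PCR normalized to ACTB, GAPDH and POLR2A, fitted bidirectionally versus DMSO.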

Read-out in assay [3]: Glutamate-cysteine ligase regulatory (GCLM), GCLM (gene 2730)
The experiment in a line: LTEA_HepaRG_GCLM: Life Technologies and Expression Analysis (LTEA) Assay for Glutamate-cysteine ligase regulatory (GCLM) using HepaRG (AID 2283500). The procedure, abridged: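 Differentiated HepaRG cells exposed 48 h in serum-free induction medium to eight half-log concentrations up to 100 uM (0.5% DMSO). GCLM mRNA by TaqMan qRT-PCR, normalized to ACTB, GAPDH and POLR2A; bidirectional fit versus DMSO.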

Read-out in assay [4]: Glutathione S-transferase M3 (GSTM3), GSTM3 (gene 2947)
In words: LTEA_HepaRG_GSTM3: Life Technologies and Expression Analysis (LTEA) Assay for Glutathione S-transferase M3 (GSTM3) using HepaRG (AID 2283501). The procedure, abridged:
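Differentiated human HepaRG cells were exposed in duplicate for 48 h in serum-free induction medium, 8 points from 100 uM top in half-log steps, 0.5% DMSO. GSTM3 mRNA was measured by TaqMan qRT-PCR, normalized to ACTB, GAPDH and POLR2A; bidirectional fit versus DMSO.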

Read-out in assay [5]: Heat shock 70 kDa protein 1 (HSPA1A), gene 3303
In words: LTEA_HepaRG_HSPA1A: Life Technologies and Expression Analysis (LTEA) Assay for Heat shock 70 kDa protein 1 (HSPA1A) using HepaRG (AID 2283502). The gist of the method: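 Human HepaRG cells in serum-free induction medium were exposed in duplicate for 48 h to 8 half-log concentrations, highest 100 uM, in 0.5% DMSO. HSPA1A mRNA read by TaqMan qRT-PCR, normalized to ACTB, GAPDH, POLR2A, fitted bidirectionally against DMSO.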

Read-out in assay [6]: Hypoxia-inducible factor 1-alpha (Homo sapiens) (UniProt Q16665)
The experiment in a line: LTEA_HepaRG_HIF1A: Life Technologies and Expression Analysis (LTEA) Assay for Hypoxia-inducible factor 1 (HIF1A) Trancription factor using HepaRG (AID 2283503). The procedure, abridged: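 Differentiated HepaRG cells in serum-free induction medium exposed 48 h, in duplicate, to 8-point half-log series from 100 uM in 0.5% DMSO. HIF1A mRNA measured by TaqMan qRT-PCR, normalized to ACTB/GAPDH/POLR2A, fitted bidirectionally versus DMSO.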

Read-out in assay [7]: 3-Hydroxy-3-Methylglutaryl-CoA Synthase 2 (HMGCS2), HMGCS2 (gene 3158)
In words: LTEA_HepaRG_HMGCS2: Life Technologies and Expression Analysis (LTEA) Assay for 3-Hydroxy-3-Methylglutaryl-CoA Synthase 2 (HMGCS2) using HepaRG (AID 2283504). The gist of the method: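 Human HepaRG cells in serum-free induction medium were exposed in duplicate for 48 h to 8-point half-log series from 100 uM top in 0.5% DMSO. HMGCS2 mRNA measured by TaqMan qRT-PCR, normalised to ACTB, GAPDH, POLR2A; bidirectional fit versus DMSO.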

Read-out in another assay: HGF (gene 3082)
The experiment in a line: LTEA_HepaRG_HGF: Life Technologies and Expression Analysis (LTEA) Assay for Hepatocyte Growth Facto (HGF) using HepaRG (AID 2283505). The gist of the method: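 Differentiated HepaRG cells in serum-free induction medium exposed 48 h in duplicate, 8 half-log concentrations from 100 uM in 0.5% DMSO. HGF mRNA by qRT-PCR, normalised to ACTB, GAPDH, POLR2A; bidirectional fitting.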

Read-out in assay [8]: Insulin Like Growth Factor 1 (IGF1), IGF1 (gene 3479)
In words: LTEA_HepaRG_IGF1: Life Technologies and Expression Analysis (LTEA) Assay for Insulin Like Growth Factor 1 (IGF1) using HepaRG (AID 2283506). The procedure, abridged: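 Differentiated HepaRG cells in serum-free induction medium, exposed 48 h in duplicate to 8 half-log concentrations up to 100 uM in 0.5% DMSO. IGF1 mRNA by Fluidigm qRT-PCR, normalised to ACTB, GAPDH and POLR2A.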

Read-out in assay [9]: Intercellular Adhesion Molecule 1 (ICAM1), ICAM1 (gene 3383)
The experiment in a line: LTEA_HepaRG_ICAM1: Life Technologies and Expression Analysis (LTEA) Assay for Intercellular Adhesion Molecule 1 (ICAM1) using HepaRG (AID 2283507). The gist of the method: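 Differentiated human HepaRG cells in serum-free induction medium exposed 48 h in duplicate to 8 half-log concentrations (top 100 uM, 0.5% DMSO). ICAM1 mRNA quantified by TaqMan qRT-PCR, normalized to ACTB, GAPDH and POLR2A; bidirectional fitting versus DMSO.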

Read-out in assay [10]: Insulin-like growth factor-binding protein 1 (IGFBP1), IGFBP1 (gene 3484)
The experiment in a line: LTEA_HepaRG_IGFBP1: Life Technologies and Expression Analysis (LTEA) Assay for Insulin-like growth factor-binding protein 1 (IGFBP1) using HepaRG (AID 2283508). The gist of the method: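 HepaRG cells, plated 48 h then switched to serum-free induction medium, exposed in duplicate for 48 h to 8-point half-log series from 100 uM in 0.5% DMSO. mRNA measured by qRT-PCR, normalized to ACTB/GAPDH/POLR2A; bidirectional fit versus DMSO.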

Read-out in assay [11]: Interleukin 6 (IL6), IL6 (gene 3569)
In words: LTEA_HepaRG_IL6: Life Technologies and Expression Analysis (LTEA) Assay for Interleukin 6 (IL6) using HepaRG (AID 2283509). The gist of the method:
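HepaRG cells exposed in duplicate for 48 h to eight half-log concentrations, top 100 uM, in 0.5% DMSO serum-free induction medium. mRNA measured by qRT-PCR, normalized to ACTB, GAPDH and POLR2A. Bidirectional fit versus DMSO.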

Read-out in assay [12]: Interleukin 6 Receptor (IL6R), IL6R (gene 3570)
In words: LTEA_HepaRG_IL6R: Life Technologies and Expression Analysis (LTEA) Assay for Interleukin 6 Receptor (IL6R) using HepaRG (AID 2283510). The procedure, abridged:
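Differentiated HepaRG cells, plated 48 h, then exposed in duplicate for 48 h in serum-free induction medium to 8 half-log concentrations (top 100 uM, 0.5% DMSO). IL6R mRNA measured by TaqMan qRT-PCR, normalized to ACTB/GAPDH/POLR2A; bidirectional fit vs DMSO.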

Read-out in assay [13]: Potassium channel subfamily K member 1 (KCNK1), KCNK1 (gene 3775)
In words: LTEA_HepaRG_KCNK1: Life Technologies and Expression Analysis (LTEA) Assay for Potassium channel subfamily K member 1 (KCNK1) using HepaRG (AID 2283511). The procedure, abridged:
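Differentiated HepaRG cells, 48 h exposure in serum-free induction medium with 0.5% DMSO; 8 concentrations, half-log from 100 uM, duplicate. KCNK1 mRNA by qRT-PCR, normalized to ACTB, GAPDH, POLR2A; bidirectional fit vs DMSO.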

Read-out in assay [14]: Keratin 19 (KRT19), KRT19 (gene 3880)
In words: LTEA_HepaRG_KRT19: Life Technologies and Expression Analysis (LTEA) Assay for Keratin 19 (KRT19) using HepaRG (AID 2283512). The gist of the method:
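Differentiated HepaRG cells in serum-free induction medium, exposed 48 h in duplicate to 8 half-log concentrations up to 100 uM in 0.5% DMSO. KRT19 mRNA by qRT-PCR, normalized to ACTB, GAPDH, POLR2A; bidirectional fit vs DMSO.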

Read-out in assay [15]: JUN Transcription Factor, JUN (gene 3725)
The experiment in a line: LTEA_HepaRG_JUN: Life Technologies and Expression Analysis (LTEA) Assay for JUN Transcription Factor using HepaRG (AID 2283513). The gist of the method: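 HepaRG cells, 48 h post-plating, exposed 48 h in serum-free induction medium to 8-point half-log series (top 100 uM, 0.5% DMSO), duplicate; mRNA by qRT-PCR (TaqMan, Fluidigm), normalized to ACTB/GAPDH/POLR2A; bidirectional fit vs DMSO.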

Read-out in assay [16]: Lipase C (LIPC), LIPC (gene 3990)
The experiment in a line: LTEA_HepaRG_LIPC: Life Technologies and Expression Analysis (LTEA) Assay for Lipase C (LIPC) using HepaRG (AID 2283514). The procedure, abridged:
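HepaRG cells, 48 h after plating, treated in duplicate for 48 h in serum-free induction medium over 8 half-log concentrations from 100 uM, 0.5% DMSO. LIPC mRNA by TaqMan qRT-PCR normalized to ACTB/GAPDH/POLR2A; bidirectional fit versus DMSO.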

Read-out in assay [17]: Lipoprotein lipase (LPL), LPL (gene 4023)
The experiment in a line: LTEA_HepaRG_LPL: Life Technologies and Expression Analysis (LTEA) Assay for Lipoprotein lipase (LPL) using HepaRG (AID 2283515). The procedure, abridged:
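Differentiated HepaRG cells, plated 48 h, then exposed 48 h in serum-free induction medium to 8 concentrations (top 100 uM, half-log steps) in 0.5% DMSO, duplicate. LPL mRNA measured by qRT-PCR, normalized to ACTB, GAPDH and POLR2A.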

Read-out in assay [18]: growth arrest and DNA damage 45 (GADD45G), GADD45G (gene 10912)
The experiment in a line: LTEA_HepaRG_GADD45G: Life Technologies and Expression Analysis (LTEA) Assay for growth arrest and DNA damage 45 (GADD45G) using HepaRG (AID 2283499). The procedure, abridged:
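Differentiated human HepaRG cells, 48 h post-plating, exposed 48 h in serum-free induction medium to 8 half-log concentrations (top 100 uM, 0.5% DMSO) in duplicate. GADD45G mRNA measured by Fluidigm TaqMan qRT-PCR, normalized to ACTB, GAPDH, POLR2A; bidirectional fit versus DMSO.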

Read-out in assay [19]: MicroRNA 122 (MIR122), gene 406906
The experiment in a line: LTEA_HepaRG_MIR122: Life Technologies and Expression Analysis (LTEA) Assay for MicroRNA 122 (MIR122) using HepaRG (AID 2283516). Also: the transcript read is the microRNA miR-122. The gist of the method: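 Differentiated human HepaRG cells in serum-free induction medium exposed 48 h to 8 half-log concentrations from 100 uM in 0.5% DMSO, duplicate. MIR122 quantified by Fluidigm TaqMan qRT-PCR, normalised to ACTB, GAPDH, POLR2A; fold change fitted bidirectionally versus DMSO.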

Activity calls are given as the source filed them. The calls were made as follows: active = hit-call score of the fitted dose curve at least 0.9, where 1 is the maximum; inactive = score below 0.9.

In general, AC50 refers to the midpoint of the concentration-response curve, whichever way the signal moves.

Sequence of Hypoxia-inducible factor 1-alpha (Homo sapiens) (Q16665 whole entry, looked up): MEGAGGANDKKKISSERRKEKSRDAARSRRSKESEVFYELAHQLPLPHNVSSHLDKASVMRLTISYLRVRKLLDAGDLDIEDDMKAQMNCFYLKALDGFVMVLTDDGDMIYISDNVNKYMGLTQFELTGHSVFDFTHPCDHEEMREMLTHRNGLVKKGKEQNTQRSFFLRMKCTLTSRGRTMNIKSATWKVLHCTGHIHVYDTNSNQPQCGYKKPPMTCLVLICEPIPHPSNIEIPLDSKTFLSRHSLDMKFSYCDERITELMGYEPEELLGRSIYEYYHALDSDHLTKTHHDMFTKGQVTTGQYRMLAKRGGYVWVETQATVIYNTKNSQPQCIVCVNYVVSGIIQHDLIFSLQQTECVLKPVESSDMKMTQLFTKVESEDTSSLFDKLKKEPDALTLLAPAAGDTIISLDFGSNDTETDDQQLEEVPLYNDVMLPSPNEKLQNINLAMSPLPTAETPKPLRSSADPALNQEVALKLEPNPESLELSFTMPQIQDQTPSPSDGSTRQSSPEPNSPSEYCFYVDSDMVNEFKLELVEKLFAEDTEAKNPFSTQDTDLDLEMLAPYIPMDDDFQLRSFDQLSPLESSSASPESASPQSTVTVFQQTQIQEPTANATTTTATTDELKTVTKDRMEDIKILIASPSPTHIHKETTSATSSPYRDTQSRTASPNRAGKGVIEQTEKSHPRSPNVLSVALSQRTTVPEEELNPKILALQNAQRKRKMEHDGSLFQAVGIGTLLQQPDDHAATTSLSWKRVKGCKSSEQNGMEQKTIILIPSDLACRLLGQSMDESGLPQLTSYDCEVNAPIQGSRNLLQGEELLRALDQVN

For `C=CCOC(=O)c1ccccc1C(=O)OCC=C`, the result in [1], in assay [2], in [3], in [4], in [5] and in [6] was inactive. Moreover, the outcome (in assay [7]; with HGF (gene 3082); in [8]; in assay [9]; in assay [10]; in assay [11]) was inactive. For the same compound, the call in assay [12], in assay [13], in assay [14], in assay [15], in assay [16] and in assay [17] was inactive.
For `Nc1ccc(S(=O)(=O)c2ccc(N)cc2)cc1`, the outcome in assay [1], in assay [2], in assay [18], in assay [3], in [4] and in assay [5] was inactive. Moreover, the compound was classed as inactive (in assay [7]; with HGF (gene 3082); in assay [8]; in assay [10]; in [11]; in assay [12]). Also, the compound was classed as inactive in assay [13], in [14], in [15], in [16], in [17] and in assay [19].
For the compound `O=C(N[C@@H](Cc1ccccc1)[C@@H](O)C(=O)N1C[C@@H](O)[C@@H](O)C1)c1cc2cc(Cl)ccc2[nH]1`, the AC50 in [1] was 81.7 µM (active); in assay [7], 89 µM (active); in [10] it was 63.4 µM (active); in assay [17], 20.1 µM (active). The result in assay [2], in [18], in [3], in assay [4], in [5] and in assay [6] was inactive. Also, the outcome (with HGF (gene 3082); in assay [8]; in assay [11]; in assay [12]; in [13]; in [14]) was inactive. Also, the call in assay [15], in [16] and in [19] was inactive.
As to `OC[C@@H](O)[C@@H](O)[C@H](O)[C@H](O)CO`, the compound was called inactive in assay [1], in assay [2], in assay [3], in assay [4], in assay [5] and in [6]. The result (in assay [7]; in the assay with HGF (gene 3082); in [8]; in assay [9]; in [10]; in [11]) was inactive. In addition, the compound was called inactive in assay [12], in assay [13], in assay [14], in [15], in [16] and in assay [17].
